Measurements published in PubChem BioAssay AID1209 (Sanford-Burnham Center for Chemical Genomics, 2008).
Screen size: about 190,000 compounds; about 810 (0.43%) were called active. Cut-off read from the data, not from the text of the source: active = inhibition above about 50%; inactive = the rest. Many of the other results were omitted from the sample, so actives are more common in it than they were.

The molecules below were run against Mannose-6-phosphate isomerase (Homo sapiens) (UniProt P34949) (assay: MPI enzyme activity inhibition – biochemical, fluorescence intensity, coupled assay, primary screen (AID 1209;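 note: plate controls were DMSO vehicle for no effect and wells lacking substrate for full effect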)). Conditions: purified PMI enzyme, at 20 µM, hits give high values.
Mannose-6-phosphate isomerase (Homo sapiens), sequence (P34949 whole entry, looked up): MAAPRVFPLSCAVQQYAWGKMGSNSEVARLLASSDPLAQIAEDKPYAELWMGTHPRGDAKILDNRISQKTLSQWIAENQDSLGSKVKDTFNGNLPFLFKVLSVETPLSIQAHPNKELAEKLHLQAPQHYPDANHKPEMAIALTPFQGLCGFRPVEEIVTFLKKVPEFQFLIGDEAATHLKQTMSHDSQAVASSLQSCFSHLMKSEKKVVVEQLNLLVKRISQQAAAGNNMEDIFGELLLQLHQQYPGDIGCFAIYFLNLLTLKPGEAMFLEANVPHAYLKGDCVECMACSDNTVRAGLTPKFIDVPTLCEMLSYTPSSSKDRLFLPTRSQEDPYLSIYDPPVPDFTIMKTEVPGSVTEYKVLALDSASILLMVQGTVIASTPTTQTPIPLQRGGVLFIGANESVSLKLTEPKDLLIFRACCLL
For `Fc1ccc(COc2ccc(/C=N/n3cnnc3)cc2)cc1`, the inhibition was -3.3% (inactive).
For `CCN(CC)S(=O)(=O)c1ccc(/C=C/C(=O)OCC(=O)Nc2ccc(C(N)=O)cc2)cc1`, the inhibition was -5.2% (inactive).
For `CC(C)c1ccc(S(=O)(=O)/N=C2/C=CC(=O)c3ccccc32)cc1`, the inhibition was 34.5% (inactive).
`COC(=O)c1nn(-c2ccccc2)c(=O)cc1Oc1ccc(Cl)cc1` was tested, and the inhibition was -15.5% (inactive).
With `CSc1nc2sc(-c3ccccc3)cc2c(=O)n1N` the inhibition was -6.6% (inactive).
For `O=c1cc(O)c2sc(Nc3ccc(F)c(Cl)c3)nc2[nH]1`, the inhibition was 41.4% (inactive).
In the case of `Cc1cc2cc(C=C(C#N)C#N)c(Cl)nc2cc1C`, the inhibition is reported as 20.3% (inactive).
With `COc1cc(OC)cc(C(=O)NNC(=O)Cc2ccc(OC)c(S(=O)(=O)N3CCOCC3)c2)c1` the inhibition was 2.7% (inactive).
In the case of `Cc1cccc(OCC(=O)N/N=C\c2cn(C)c3ccccc23)c1`, the inhibition is reported as 5.4% (inactive).
With `Cc1cc(SCC(=O)N/N=C/c2ccc(O)c(O)c2)c(C)cc1Br` the inhibition was 18% (inactive).
For `Nc1[nH]n2c(=O)cc(-c3ccccc3)nc2c1N=Nc1ccc2c(c1)OCO2`, the inhibition was 28% (inactive).
With `Cc1ccccc1NC(=S)Nc1cccc2cnccc12` the inhibition was 60.5% (active).
For `O=c1[nH]c(-c2cccnc2)nc2ccccc12`, the inhibition was 7.1% (inactive).
With `O=C(N/N=C/c1ccncc1)c1nc(-c2ccccc2)n2c1CCCCC2` the inhibition was 5.7% (inactive).
For `Cc1ccc(NC(=S)Nc2cccc3cnccc23)cc1C`, the inhibition was -0.2% (inactive).
In the case of `N#CC1=C2SCN(Cc3ccco3)CN2C(=O)CC1c1ccccc1F` (stereo unspecified), the inhibition is reported as 43.7% (inactive).
`N#CCCN(C(=O)CSc1ccc2c(c1)OCCO2)c1ccccc1` was tested, and the inhibition was 3.1% (inactive).
With `N#Cc1cccc2cnccc12` the inhibition was 9% (inactive).
In the case of `Cc1ccc(-c2nnc(SCC(=O)NC3CCS(=O)(=O)C3)nc2-c2ccc(C)cc2)cc1` (stereo unspecified), the inhibition is reported as 3.8% (inactive).
In the case of `c1ccc(OCc2nnc3n2N=C(c2ccccc2)CS3)cc1`, the inhibition is reported as 47.7% (inactive).
With `CCOC(=O)c1c(NC(=S)Nc2ccc(Cl)cc2)sc(C)c1C` the inhibition was -3.5% (inactive).
In the case of `Cc1ccc(S(=O)(=O)N2CCN(C(=O)/C=C/c3ccco3)CC2)cc1`, the inhibition is reported as 26% (inactive).
With `CC1=C(C)C(=O)C(CCCCC#CCCCC#CCO)=C(C)C1=O` the inhibition was -13.9% (inactive).
`COc1ccc(Cn2c(C)c(C)c(C#N)c2NC(=O)Nc2cccc(C)c2)cc1` was tested, and the inhibition was -1.9% (inactive).
For `CC[n+]1ccc(C[n+]2ccccc2)c2ccccc21`, the inhibition was 96.8% (active).
`O=c1[nH]c2ccccc2n2cnnc12` was tested, and the inhibition was -5.1% (inactive).
In the case of `Cn1c(N)c(C(=O)NCc2ccccc2)sc1=S`, the inhibition is reported as 12.3% (inactive).
For `CCN(CC)c1ccc(/C=C2\NC(=O)NC2=O)cc1`, the inhibition was 9.7% (inactive).
With `COc1cccc(C2C(C(=O)Nc3nc4ccccc4s3)=C(C)NC3=C2C(=O)CC(C)(C)C3)c1OC` (stereo unspecified) the inhibition was -10.5% (inactive).
For `Oc1ccc(/C=N/NC(=S)NCCN2CCOCC2)c(O)c1`, the inhibition was -8.8% (inactive).
With `COc1cccc(C2CC(=O)N3CN(c4ccccc4F)CSC3=C2C#N)c1` (stereo unspecified) the inhibition was 16% (inactive).
`CCS(=O)(=O)c1ccc2oc(Nc3ccc(OC)cc3)nc2c1` was tested, and the inhibition was -4.5% (inactive).
`S=C(NCCN1CCOCC1)N/N=C/c1ccccc1` was tested, and the inhibition was 2% (inactive).
For `CCc1ccc(N2CCCn3c2nc2c3c(=O)n(CCN3CCOCC3)c(=O)n2C)cc1`, the inhibition was -10.4% (inactive).
With `COc1ccc(OCc2nnc3n2N=C(c2ccc(OC)cc2)CS3)cc1` the inhibition was -9.9% (inactive).
`CCc1ccc(C(=O)COC(=O)CCc2nc3ccccc3c(=O)[nH]2)cc1` was tested, and the inhibition was -28.6% (inactive).
For `Cc1ccc(P(=O)(CO)c2ccc(C)cc2)cc1`, the inhibition was -12% (inactive).
With `COc1ccc(N2C(=O)CC(Sc3ncn[nH]3)C2=O)c(OC)c1` (stereo unspecified) the inhibition was 73.4% (active).
With `O=C(Nc1ccc(N2CCN(c3ccccc3)CC2)c(F)c1)C1CC1` the inhibition was -5.7% (inactive).
With `O=C(O)CNC(=O)CC1S/C(=N/N=C2/NC(=O)CS2)NC1=O` (stereo unspecified) the inhibition was 25.1% (inactive).
With `Cc1cc(C)cc(NC(=S)Nc2cccc3cnccc23)c1` the inhibition was 66.2% (active).
In the case of `Cc1ccc[n+](CC(=O)c2ccc(NC(=O)c3ccccc3)cc2)c1`, the inhibition is reported as -10.6% (inactive).
`CCOC(=O)c1c2ccc(OCC(=O)N/N=C/c3ccc(Cl)cc3)cc2n2ccccc12` was tested, and the inhibition was 33.2% (inactive).
For `COC(=O)c1sc2nc3c(cc2c1N)CCCC3`, the inhibition was 14.2% (inactive).
With `Cc1cccc(N=Cc2cc3c(cc2[N+](=O)[O-])OCO3)c1` the inhibition was 49.7% (inactive).
`Cc1ccc(S(=O)(=O)Nc2cnc3ccccc3c2)cc1` was tested, and the inhibition was 3.8% (inactive).
`COC(=O)c1cc(=O)nc2sc(-c3ccccc3)nn12` was tested, and the inhibition was -2.3% (inactive).
`COc1ccc(S(=O)(=O)Nc2ccc(O)c(Sc3ncn[nH]3)c2)cc1` was tested, and the inhibition was 10.6% (inactive).
In the case of `N#Cc1c(NCCN)nc(NCc2ccccc2)c2c1CCN(Cc1ccccc1)C2`, the inhibition is reported as 17.8% (inactive).
With `CC(C)CN(CC(C)C)S(=O)(=O)N1CCC(C(=O)NCc2cccnc2)CC1` the inhibition was 55.2% (active).
In the case of `Cc1cc(C(=O)c2cnc(/N=C/N(C)C)s2)c(F)cc1Cl`, the inhibition is reported as 93.5% (active).
With `Cc1ccccc1NC(=O)C1c2cccc[n+]2CC(=O)N1c1c(C)cccc1C` (stereo unspecified) the inhibition was 91.6% (active).
With `COC(=O)c1c(NC(=O)C2CC=CCC2C(=O)O)sc(C(N)=O)c1C` (stereo unspecified) the inhibition was 7.3% (inactive).
`CCOC(=O)Cc1csc(NC(=O)NC2(C(F)(F)F)Oc3ccccc3O2)n1` was tested, and the inhibition was 22.4% (inactive).
In the case of `O=C(COc1ccc(C(=O)NCCc2ccccc2)cc1)Nc1ccccc1`, the inhibition is reported as 9.8% (inactive).
For `O=C(OCC1O[C@@H](OC(=O)c2cc(O)c(O)c(O)c2)[C@@H](OC(=O)c2cc(O)c(O)c(O)c2)[C@@H](OC(=O)c2cc(O)c(O)c(O)c2)[C@@H]1OC(=O)c1cc(O)c(O)c(O)c1)c1cc(O)c(O)c(O)c1` (stereo partly specified), the inhibition was 57.2% (active).
With `Cc1cc(C)c(Nc2cc(S(=O)(=O)O)c(N)c3c2C(=O)c2ccccc2C3=O)c(C)c1` the inhibition was 91.5% (active).
With `CCOC(=O)c1c(C)oc2ccc(O)cc12` the inhibition was 8.3% (inactive).
For `CC(C)(Cc1ccc(O)cc1)NC(=O)CC(=O)N=Nc1c(O)[nH]c2ccc(Br)cc12`, the inhibition was 1.3% (inactive).
`COc1ccc(/C=N/Nc2cc(N(C)C)nc(N(C)C)n2)cc1` was tested, and the inhibition was 61.2% (active).
`COc1ccccc1CNC(=O)c1cc2c(s1)CS(=O)(=O)C2` was tested, and the inhibition was 2.6% (inactive).
For `COc1ccc(-c2nnn(CC#N)n2)cc1OC`, the inhibition was -3.6% (inactive).
`Clc1ccc(OCc2nnc(-c3ccccc3Br)o2)c(Cl)c1` was tested, and the inhibition was -0.9% (inactive).
With `Oc1ccc(C2N=C(c3ccccc3)NC(c3ccccc3)=N2)cc1` the inhibition was 3.9% (inactive).
For `CCOC(=O)c1c(C)nc2ccc(C)cn12`, the inhibition was -2.7% (inactive).
In the case of `CC(=O)c1c(C)[nH]c(C(=O)OCC(=O)Nc2cc(Cl)ccc2[N+](=O)[O-])c1C`, the inhibition is reported as 9.3% (inactive).
`CCOC(=O)Cn1nc(C)n(-c2ccc(C(C)(C)C)cc2)c1=O` was tested, and the inhibition was 12.5% (inactive).
For `Cc1ccc(OCCn2c(=S)[nH]c3c(N)ncnc32)cc1`, the inhibition was 8.7% (inactive).
`CC(=O)c1cc2c(=O)c3cc(C)ccc3oc2nc1C` was tested, and the inhibition was 3.2% (inactive).
In the case of `O=C(O)CNC(=O)CC1S/C(=N/N=C2\CSC(=O)N2)NC1=O` (stereo unspecified), the inhibition is reported as 59.9% (active).
For `COc1ccc(-n2cnc3cc([N+](=O)[O-])ccc32)cc1`, the inhibition was 5.5% (inactive).
In the case of `N#Cc1ccccc1-n1c(N)c(C(=O)N2CCCC2)sc1=S`, the inhibition is reported as 71% (active).
For `CCOC(=O)c1c(C)n(C)c2ccc(OCC(N)=O)cc12`, the inhibition was 16.5% (inactive).
`COC(=O)c1cccc(-n2cnnn2)c1` was tested, and the inhibition was -6.9% (inactive).
In the case of `CCOc1cc(C(C#N)N2CCOCC2)ccc1OC` (stereo unspecified), the inhibition is reported as 12% (inactive).
With `C=CCn1c(SCC)nc2sc3c(c2c1=O)CCc1ccccc1-3` the inhibition was 7.8% (inactive).
For `O=C(CCN1CCCCC1)c1ccc2c(c1)OCCO2`, the inhibition was 36.1% (inactive).
In the case of `COc1ccc(-c2ccc(C(=O)O)o2)c([N+](=O)[O-])c1`, the inhibition is reported as 73.7% (active).
For `CCOc1c(Cl)cc(CNc2ccc(S(N)(=O)=O)cc2)cc1OC`, the inhibition was -1.5% (inactive).
`C[C@@H]1C=C(C(=O)O)O[C@H](OCc2ccc(CO)cc2)C1` was tested, and the inhibition was 6% (inactive).
With `COc1ccc(C2=C(N)c3ccccc3C2=O)cc1` the inhibition was 3.9% (inactive).
`NC(=O)NC(=O)CC1S/C(=N/N=C2\CSC(=O)N2)NC1=O` (stereo unspecified) was tested, and the inhibition was 48.8% (inactive).
For `O=C(COC(=O)c1ccccc1Br)NCCC1=CCCCC1`, the inhibition was 5.8% (inactive).
`O=c1cc(O)c2sc(Nc3cccc(C(F)(F)F)c3)nc2[nH]1` was tested, and the inhibition was 52.4% (active).
With `Cc1nn(-c2ccccc2)c(Cl)c1C(=O)Nc1ccc(N2CCOCC2)cc1` the inhibition was -17.1% (inactive).
For `COc1cccc(NC(=O)c2ccc(-c3ccccc3[N+](=O)[O-])o2)c1`, the inhibition was -13.3% (inactive).
`CCO[C@H]1OC(C(=O)N2CCN(Cc3ccc4c(c3)OCO4)CC2)=C[C@@H](c2ccccc2)[C@@H]1CCCO` was tested, and the inhibition was 7.5% (inactive).
In the case of `Cc1ccc(NCC(=O)N/N=C/c2c[nH]c3ccccc23)cc1`, the inhibition is reported as 0% (inactive).
With `CN1C(=O)/C(=C2\SC(=S)N(C(CCC(=O)O)C(=O)O)C2=O)c2ccccc21` (stereo unspecified) the inhibition was 22.8% (inactive).
`CCn1c(=Nc2ccc(N3CCOCC3)cc2)ccc2ccccc21` was tested, and the inhibition was 6% (inactive).
With `Nc1c(C(=O)N2CCCCC2)sc(=S)n1-c1ccccc1` the inhibition was 57.7% (active).
With `COc1cccc(/C=N/NC(=O)c2ccccc2)c1OS(=O)(=O)c1ccccc1` the inhibition was 2.4% (inactive).
For `O=C(NC(NC(=O)c1ccccc1)c1ccccc1)c1ccccc1`, the inhibition was -8.6% (inactive).
With `CCCn1c(NCc2ccccc2NS(=O)(=O)c2ccc(C)cc2)nc2ccccc21` the inhibition was 27.9% (inactive).
In the case of `CCOc1cc(CNc2ccc(N3CCOCC3)cc2)cc(Br)c1OCC`, the inhibition is reported as 6.4% (inactive).
In the case of `COc1ccc(C(=O)Nc2ccc3c(c2)nc(CN2CCCC2)n3C)cc1`, the inhibition is reported as 9.7% (inactive).
`CC1=C/C(=N\OS(=O)(=O)c2ccccc2)C=CC1=O` was tested, and the inhibition was 96.1% (active).
For `CCN=C(NS(=O)(=O)c1ccc(Br)cc1)c1ccc(Cl)cc1`, the inhibition was 10.4% (inactive).
`Cc1cc(C)cc(N2C(=O)c3nccnc3C2=O)c1` was tested, and the inhibition was 1.6% (inactive).
`CNC(=O)c1ccccc1F` was tested, and the inhibition was 6.4% (inactive).
In the case of `CCOC(=O)N1CCN(c2cc(NCCO)c([N+](=O)[O-])c3nonc23)CC1`, the inhibition is reported as 56.2% (active).
